Laboratory results from publication PMC5540273 (PLoS ONE, 2017).

Experiments:
Details in all cases: concentration: 1 μM, replicates: in singlicate; n = 1
ASK2 = tested on: T1, ASK2
T1 construct: gene MAP3K6

AURKA = tested on: AURKA
AURKB = tested on: AURKB
AURKC = tested on: AURKC
AXL = tested on: AXL
BIKE = tested on: T2, BIKE
T2 construct: gene BMP2K

BLK = tested on: BLK
BMPR1A = tested on: BMPR1A
BMPR1B = tested on: BMPR1B
BMPR2 = tested on: BMPR2
BMX = tested on: BMX
BRAF = tested on: BRAF
BRK = tested on: T3, BRK
T3 construct: gene PTK6

BRSK1 = tested on: BRSK1
BRSK2 = tested on: BRSK2
BTK = tested on: BTK
BUB1 = tested on: BUB1
CAMK1B = tested on: CAMK1B
CAMK1D = tested on: CAMK1D
CAMK1G = tested on: CAMK1G
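Also: KINOMEscan kinase panel screen.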

Structure (SMILES) | %Inh (ASK2) [%] | %Inh (AURKA) [%] | %Inh (AURKB) [%] | %Inh (AURKC) [%] | %Inh (AXL) [%] | %Inh (BIKE) [%] | %Inh (BLK) [%] | %Inh (BMPR1A) [%] | %Inh (BMPR1B) [%] | %Inh (BMPR2) [%] | %Inh (BMX) [%] | %Inh (BRAF) [%] | %Inh (BRK) [%] | %Inh (BRSK1) [%] | %Inh (BRSK2) [%] | %Inh (BTK) [%] | %Inh (BUB1) [%] | %Inh (CAMK1B) [%] | %Inh (CAMK1D) [%] | %Inh (CAMK1G) [%]
CCn1c(-c2nonc2N)nc2c(C#CC(C)(C)O)ncc(OCCCCN)c21.O=C(O)C(F)(F)F.O=C(O)C(F)(F)F [GSK507274] | 16 | 0 | 38 | 9 | 0 | 26 | 8 | 14 | 0 | 12 | 19 | 8 | 27 | 0 | 0 | 0 | 37 | 0 | 40 | 7
NCCCC(NC(=O)c1cc(Br)c(-c2ccnc3[nH]ccc23)s1)c1ccccc1.O=C(O)C(F)(F)F.O=C(O)C(F)(F)F (stereo not shown) [GSK1287544] | 0 | 74 | 56 | 95.7 | 74 | 97.9 | 0 | 0 | 0 | 21 | 7 | 0 | 3 | 28 | 0 | 0 | 21 | 10 | 18 | 0
Cn1cc(-c2[nH]c3cc(NC(=O)[C@H](N)C4CCCCC4)cc4c3c2C=NNC4=O)cn1 | 0 | 100 | 99.7 | 99.3 | 99.9 | 100 | 99.5 | 19 | 87 | 22 | 13 | 39 | 14 | 31 | 61 | 94.2 | 100 | 87 | 90.4 | 0
COc1cc(Nc2ncc3c(C)nc(-c4cc5ccccc5[nH]4)n3n2)cc(OC)c1OC [GW869516] | 0 | 0 | 1 | 26 | 26 | 9 | 60 | 22 | 0 | 0 | 25 | 0 | 36 | 0 | 14 | 0 | 0 | 0 | 8 | 0
COc1ccc(Nc2nccc(NCCNC(=O)c3cc4ccccc4s3)n2)cc1 [GSK1379896] | 0 | 16 | 0 | 17 | 14 | 4 | 23 | 0 | 0 | 0 | 17 | 0 | 1 | 6 | 0 | 0 | 9 | 39 | 6 | 0
c1ccc(-c2n[nH]cc2Nc2ccnc3ccccc23)nc1 [GW694077] | 1 | 15 | 45 | 78 | 0 | 100 | 28 | 0 | 3 | 47 | 6 | 0 | 0 | 0 | 0 | 0 | 88 | 49 | 30 | 9
CC(C)c1nc(-c2cccc(NS(=O)(=O)c3c(F)cccc3F)c2F)c(-c2ccnc(Nc3ccc(N4CCOCC4)nc3)n2)s1 [GSK2008607] | 3 | 93.6 | 91.8 | 53 | 97.5 | 24 | 99.7 | 53 | 98.5 | 0 | 99.2 | 99.9 | 88 | 49 | 75 | 95.3 | 98 | 67 | 94.3 | 42
c1ccc(-c2cnc3nccnn23)cc1 [AH20685] | 0 | 0 | 13 | 0 | 0 | 0 | 37 | 0 | 0 | 0 | 0 | 33 | 22 | 0 | 0 | 6 | 0 | 0 | 0 | 0
CSc1cccc2c(-c3ccncn3)c(-c3ccc(F)cc3)nn12 [GW514786] | 29 | 8 | 15 | 7 | 11 | 8 | 19 | 10 | 0 | 11 | 14 | 13 | 9 | 14 | 0 | 11 | 89 | 0 | 7 | 0
O=C(O)C(F)(F)F.O=C(O)C(F)(F)F.O=c1[nH]ccc2nc(N[C@@H]3CCCNC3)nc(Nc3ccc(S(=O)(=O)N4CCOCC4)cc3)c12 [GSK2177277] | 19 | 96.8 | 97.6 | 100 | 99.9 | 100 | 95.6 | 0 | 90.8 | 98.6 | 58 | 0 | 9 | 69 | 69 | 90.7 | 90.5 | 100 | 99.1 | 74
Cc1cccc(NC(=O)Nc2ccc(Oc3ncnc4ccn(C)c34)cc2)c1 | 0 | 0 | 94.9 | 85 | 44 | 10 | 0 | 0 | 0 | 0 | 0 | 0 | 0 | 0 | 0 | 91.6 | 0 | 14 | 6 | 0
O=C(Nc1n[nH]c2nc(-c3ccc(O)cc3)ccc12)C1CC1 [SB-710363] | 12 | 11 | 47 | 0 | 37 | 32 | 12 | 8 | 34 | 16 | 22 | 0 | 0 | 26 | 11 | 0 | 0 | 0 | 0 | 4
Cl.c1ccc(-c2ccc3c(Nc4ccc5[nH]ncc5c4)ccnc3c2)nc1 [GW440137] | 19 | 1 | 3 | 22 | 4 | 18 | 40 | 0 | 31 | 0 | 0 | 7 | 20 | 0 | 2 | 0 | 47 | 36 | 18 | 5
COc1cccc(C(=O)Nc2cccc(Oc3ccc4nc(NC(=O)C5CC5)cn4n3)c2)c1 | 0 | 55 | 81 | 74 | 65 | 18 | 95.3 | 10 | 13 | 0 | 77 | 96.5 | 21 | 4 | 0 | 9 | 0 | 0 | 17 | 21
COC(=O)Nc1nc2ccc(Oc3ccc(NC(=O)Nc4cc(C(F)(F)F)ccc4F)cc3)cc2n1C.Cl [GW692089] | 0 | 0 | 94.1 | 14 | 95 | 0 | 27 | 0 | 0 | 11 | 5 | 57 | 0 | 0 | 26 | 59 | 42 | 0 | 1 | 0
CCS(=O)(=O)c1ccc(OC)c(Nc2nccc(-c3c(-c4cccc(NC(=O)c5c(F)cccc5F)c4)nn4ncccc34)n2)c1 [GSK326180] | 9 | 15 | 25 | 60 | 9 | 40 | 36 | 0 | 0 | 4 | 0 | 90 | 93.5 | 0 | 0 | 15 | 28 | 33 | 12 | 7
Cl.Cl.NCC(NCc1ccc(-c2ccnc3[nH]ccc23)s1)c1ccccc1 (stereo not shown) [GSK1321565] | 0 | 47 | 79 | 97.2 | 95.1 | 100 | 0 | 0 | 0 | 3 | 8 | 0 | 0 | 0 | 0 | 0 | 64 | 59 | 17 | 11
